Bioassay records from PubChem.
Sampled rows, rich in hits. Any-hit rate of the full collection: about 5.9%.
ALR inh: inhibitors of human ALR sulfhydryl oxidase, primary screen, biochemical, H2O2 detection, HRP-luminol luminescence, single point; actives 3.8% (n = 290,000); inhibition, % (no concentration beside the values); purified ALR, DTT oxidation; FAD-linked sulfhydryl oxidase ALR (Homo sapiens), P55789; AID 485317, 2010;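 active = mean replicate inhibition above about 79%, with every replicate also reaching it, limit read from the data; inconclusive = only one of the two criteria met; inactive = mean below limit and not every replicate reaching it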
Target sequence (P55789 whole entry, looked up): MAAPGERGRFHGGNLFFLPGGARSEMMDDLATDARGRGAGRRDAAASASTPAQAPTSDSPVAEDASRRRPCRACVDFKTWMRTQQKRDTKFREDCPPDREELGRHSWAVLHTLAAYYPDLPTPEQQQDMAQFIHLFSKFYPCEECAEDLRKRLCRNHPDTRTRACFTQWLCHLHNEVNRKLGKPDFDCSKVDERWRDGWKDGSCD
PRMT1 FP inh: PRMT1 methyltransferase inhibitors, primary screen, biochemical, fluorescence polarization; recombinant PRMT1, activity-based probe fluorescence polarization; Protein arginine N-methyltransferase 1 (Homo sapiens), Q99873; actives 1.3% (n = 370,000); inhibition, % at 2.79 µM; AID 652257, 2013;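 active = inhibition above about 21% made by adding two undisclosed values, limit read from the data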
Rtt109 HAT inh: inhibitors of C. albicans Rtt109/Vps75 HAT, primary screen, biochemical, ThioGlo CoA-SH fluorescence, plate reader | purified Rtt109/Vps75, 4 h | inhibition, % at 34.9 µM | Histone acetyltransferase RTT109 (Candida albicans (strain SC5314 / ATCC MYA-2876)), … | actives 0.16% (n = 330,000);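 active = inhibition of at least 50% in every replicate; inconclusive = best replicate reaches 50% inhibition but some replicates fall short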
Target sequence (Q5AAJ8 whole entry, looked up): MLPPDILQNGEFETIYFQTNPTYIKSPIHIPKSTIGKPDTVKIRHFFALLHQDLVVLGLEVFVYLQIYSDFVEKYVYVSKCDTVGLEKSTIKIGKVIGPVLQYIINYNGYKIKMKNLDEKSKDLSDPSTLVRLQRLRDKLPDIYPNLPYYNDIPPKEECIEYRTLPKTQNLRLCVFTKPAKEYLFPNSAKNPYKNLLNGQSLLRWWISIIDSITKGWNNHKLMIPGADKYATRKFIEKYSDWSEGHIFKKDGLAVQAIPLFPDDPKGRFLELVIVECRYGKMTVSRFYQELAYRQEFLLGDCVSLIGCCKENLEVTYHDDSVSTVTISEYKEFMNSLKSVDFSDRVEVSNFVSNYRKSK
ABHD5 PLIN5 PPI: ABHD5-PLIN5 interaction inhibitors, primary screen, cell lysate, split luciferase complementation, luminescence; actives 0.78% (n = 360,000); Split G. princeps luciferase complementation, 4 h; AID 602281, 2012; inhibition, % at 4 µM;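 active = inhibition above the mean inhibition across every tested compound plus 3 SD, cut at about 22% in these data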
LANA-H2B inh: blockers of LANA interaction with H2A/H2B – biochemical, FP readout, HTS, primary screen; cell-free LANA-H2A/H2B peptide, fluorescence polarization; Protein LANA1 (Human herpesvirus 8 type P (isolate GK18)), Q9QR71; inhibition, % (test concentration not listed); actives 0.6% (n = 320,000); AID 2629, 2010; in the data active = inhibition mostly above about 10%, no sharp cut-off; inactive = mostly below about 6.7%
rCAG RNA binder: binders of r(CAG) RNA repeats, primary screen, biochemical, fluorescence | r(CAG) RNA repeat, TO-PRO-1 dye displacement fluorescence | inhibition, % at 3 µM | actives 1.3% (n = 370,000) | AID 651821, 2012;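 active = inhibition above the plate cutoff, the mean of all test compounds on that plate plus 3 SD, cut at about 35% in these data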;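 note: higher means more dye released from RNA so lower well fluorescence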
Of the large screens only hits and unclear results are named; the others gave an inactive call.

CSc1ncccc1C(=O)N1CCCC(C(=O)c2cc(F)ccc2F)C1 (stereo not given)	none
CNS(=O)(=O)c1cc(N)ccc1C	none
Cc1nn(C(=O)CNC(=O)c2ccccc2)c(C)c1C	LANA-H2B inh 9.6 (no result: ALR inh)
CCc1c(-c2ccc(F)cc2)ncn1CCc1ccccc1OC	none (no result: ALR inh, Rtt109 HAT inh, ABHD5 PLIN5 PPI, LANA-H2B inh)
COCCNC(=S)Nc1ccc(S(=O)(=O)Nc2cnc3ccccc3n2)cc1	none
O=C(C(=O)N1CCN(C(=O)OCc2ccccc2)CC1)c1cccnc1	none (no result: ALR inh, Rtt109 HAT inh, LANA-H2B inh)
CCCCC(=O)NNC(=S)NC(=O)c1cccc([N+](=O)[O-])c1	ALR inh 98
Cc1ccc(-n2c(N)c(-c3nc4ccccc4n3C)sc2=S)cc1	none
Fc1c(F)c(F)c(/C=N/NC(=S)Nc2cccnc2)c(F)c1F	none
COCCn1c(SCC(=O)N2CCc3ccccc32)nc2c(c1=O)SC(C)C2 (stereo not given)	LANA-H2B inh 8.1 (no result: ALR inh)
CCCCOCC1CN(CCCC)S(=O)(=O)c2c(cccc2N(C)S(=O)(=O)c2ccc(C)cc2)O1 (stereo not given)	none (no result: ALR inh, Rtt109 HAT inh, ABHD5 PLIN5 PPI, LANA-H2B inh)
O=C(NCC(c1cccnc1)N1CCOCC1)c1ccc2c(c1)OCO2 (stereo not given)	none (no result: ALR inh)
O=C(Nc1ccc2c(c1)OCO2)N1CCC(c2nc3ccc(Cl)cc3[nH]2)CC1	none (no result: ALR inh, Rtt109 HAT inh, ABHD5 PLIN5 PPI, LANA-H2B inh)
Cc1cccc(C)c1Nc1c(-c2ccsc2)nc2ncccn12	ALR inh 98
O=C(NNC(=S)NC(=O)c1ccccc1[N+](=O)[O-])c1ccccc1	none
CCN(CCCNC(=O)CN1C(=O)COc2ccccc21)c1cccc(C)c1	ALR inh 99
CC(C)[C@H](NC(=O)C1CCCC1)C(=O)N1CCC[C@H]1C(=O)NCCc1ccccc1Cl	none (no result: ALR inh, Rtt109 HAT inh, ABHD5 PLIN5 PPI, LANA-H2B inh)
Cc1nnc(SCc2cnc(-c3ccccc3)o2)[nH]c1=O	ALR inh 99
O=C(Nc1ccc(Cl)c(Cl)c1)C1CCN(c2ncccn2)CC1	none (no result: ALR inh, Rtt109 HAT inh, ABHD5 PLIN5 PPI, LANA-H2B inh)
CC1CCN(c2ccccc2NC(=O)c2cc([N+](=O)[O-])ccc2N2CCOCC2)CC1	Rtt109 HAT inh 54
Cc1nc2cc(C(=O)N3CCN(C(=O)OCc4ccccc4)CC3)ccc2n1C1CCCC1	none (no result: ALR inh, Rtt109 HAT inh, ABHD5 PLIN5 PPI, LANA-H2B inh)
Cc1cc(C)c2nc(N3CCCN(C(=O)c4ccco4)CC3)c(C#N)cc2c1	PRMT1 FP inh 22.3
CN(C)c1ccc(NC(N)=S)cc1	ALR inh 99
COCCn1c(SCC(=O)N2CCCc3ccccc32)nc2c(c1=O)SC(C)C2 (stereo not given)	none
CCN(CC)CCOC(=O)C1(c2ccc(OC)c(OC)c2)CCCC1	none (no result: PRMT1 FP inh, rCAG RNA binder)
CCC(=O)Nc1ccc2c(c1)nc1n2CCSC1	ALR inh 99 (no result: Rtt109 HAT inh)
Oc1oc(-c2ccco2)nc1C=Nc1cccc(Cl)c1	ALR inh 96
C/C(=C(/CCO)SSCC1CCCO1)N(C=O)Cc1cnc(C)nc1N (stereo not given)	PRMT1 FP inh 24
CCN(CC)S(=O)(=O)c1ccc(N2CC(C(=O)NCCc3ccc(Cl)cc3)CC2=O)cc1 (stereo not given)	LANA-H2B inh active
OC(CN1c2ccccc2Sc2ccccc21)Cn1nnc2ccccc21 (stereo not given)	ALR inh 98
Cc1ccc(-c2nc3ccccc3nc2NN)cc1	PRMT1 FP inh 22
COc1ccc(N2CCN(CCNC(=O)C3CC(=O)N(C4CCCC4)C3)CC2)cc1 (stereo not given)	ALR inh 86
Cn1c(=O)[nH]c(=O)c2c1nc(N1CCCC1)n2CC(O)COc1ccccc1 (stereo not given)	ALR inh 94.6
COC(=O)C1=CN(c2ccc(C(C)(C)C)cc2)C(N)=C(C#N)C1c1ccccc1F (stereo not given)	none (no result: ALR inh, Rtt109 HAT inh, LANA-H2B inh)
CN(C)CCCN(C(=O)COc1ccc(Cl)cc1)c1nc2cc3c(cc2s1)OCCO3	none
O=C(Cc1ccccc1)NC1CCCCN(Cc2cccc(Cl)c2)C1=O (stereo not given)	none (no result: ALR inh, Rtt109 HAT inh, ABHD5 PLIN5 PPI, LANA-H2B inh)
COc1ccc(/C=C/C(=O)c2ccccc2O)cc1	none (no result: PRMT1 FP inh, rCAG RNA binder)
CCOC(=O)Cc1csc(NS(=O)(=O)c2ccccc2)n1	none (no result: ALR inh)
CCN(CCCNC(=O)c1[nH]c(C)c(C(C)=O)c1C)c1cccc(C)c1	ALR inh 99
COc1ccc(-c2nc3ccc(Br)cn3c2Cc2cccc(F)c2)cc1OC	none (no result: ALR inh, Rtt109 HAT inh, LANA-H2B inh)
Cc1ccc(-c2nc(CSCC(=O)N3CCOCC3)c(C)o2)cc1	ALR inh 99.1
COc1ccccc1NC1C=CS(=O)(=O)C1 (stereo not given)	ALR inh 76.3
O=C1/C(=C/c2cccnc2)SC(=S)N1Nc1ccccc1	ALR inh 92 (no result: Rtt109 HAT inh)
COc1cc(/C=C(\C#N)c2nnc(N3CCOCC3)n2-c2ccccc2)ccc1O	ALR inh 99
CCC(C)c1ccccc1N1CC(C(=O)N2CCN(S(=O)(=O)c3cccc([N+](=O)[O-])c3)CC2)CC1=O (stereo not given)	none (no result: ALR inh, Rtt109 HAT inh, LANA-H2B inh)
COc1ccc(NC(=O)c2cc(-c3cc(F)ccc3OC)n[nH]2)cn1	none (no result: ALR inh, Rtt109 HAT inh, LANA-H2B inh)
COc1cc(/C=N\NC(=O)c2ccc(Cn3cc(Br)c([N+](=O)[O-])n3)o2)cc(OC)c1O	ALR inh 99.8
CC(=O)SC(C[N+](=O)[O-])c1cn(C(C)=O)c2ccccc12 (stereo not given)	ALR inh 100
CC(C)CC1(C(=O)O)NC(c2ccccc2O)C2C(=O)N(C(C)C)C(=O)C21 (stereo not given)	ALR inh 93
COc1ccc(NC(=O)NNC(=O)CCc2ccc(O)c(O)c2)cc1OC	ALR inh 99, PRMT1 FP inh 23
COc1ccc(N2CCN(C(=O)NC34CC5CC(CC(C5)C3)C4)CC2)cc1	ALR inh 85
Cc1cc(C)n(C(=O)CNC(=O)c2cccc(F)c2)n1	none (no result: ALR inh, LANA-H2B inh)
O=C(N/N=C/c1cccnc1)c1ccccc1NS(=O)(=O)c1cccs1	none (no result: ALR inh)
C=CCNC(=S)Nc1ccc(N(C)C)cc1	ALR inh 99
CC(OC(=O)c1nc(Cl)ccc1Cl)C(=O)NCc1ccccc1 (stereo not given)	none (no result: ALR inh, Rtt109 HAT inh, LANA-H2B inh)
O=C(O)c1ccccc1NS(=O)(=O)c1cccc(C(F)(F)F)c1	none
